Calls of active or inactive are those of the source. Unless noted, no rule for the calls is given here.
Columns and labels:
[1] = resazurin metabolic signal in HepG2 cells – cell-based, resazurin fluorescence, 24 h, PK04 Diversity Set, profiling panel (AID 1172); conditions: HepG2 viability, higher = more signal
[2] = budding yeast growth changes without added modifier – OD600, strain BY4716, 24 h, basal condition, primary screen (AID 1173); conditions: S. cerevisiae BY4716 growth, OD600, 24 h; higher = more signal, called active from +8 up or from −8 down
[3] = viability profiling in MM1S myeloma cells – cell-based, resazurin fluorescence, basal, 24 h, PK04 Diversity Set, profiling panel (AID 1174); conditions: higher = more signal, called active from +8 up or from −8 down;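 also: MM1S multiple myeloma cell line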
[4] = target: Dihydroorotate dehydrogenase (quinone), mitochondrial (Plasmodium falciparum (isolate 3D7)) (UniProt Q08210); assay: inhibition of P. falciparum DHODH – biochemical, C-terminal His tag, absorbance 600 nm, primary screen (AID 1175); conditions: PfDHODH enzyme, DCIP absorbance 600 nm; higher = more signal, called active from +8 up or from −8 down;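 also: recombinant parasite enzyme with a five histidine tag at its C terminus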
Sequence of Dihydroorotate dehydrogenase (quinone), mitochondrial (Plasmodium falciparum (isolate 3D7)) (Q08210 whole entry, looked up): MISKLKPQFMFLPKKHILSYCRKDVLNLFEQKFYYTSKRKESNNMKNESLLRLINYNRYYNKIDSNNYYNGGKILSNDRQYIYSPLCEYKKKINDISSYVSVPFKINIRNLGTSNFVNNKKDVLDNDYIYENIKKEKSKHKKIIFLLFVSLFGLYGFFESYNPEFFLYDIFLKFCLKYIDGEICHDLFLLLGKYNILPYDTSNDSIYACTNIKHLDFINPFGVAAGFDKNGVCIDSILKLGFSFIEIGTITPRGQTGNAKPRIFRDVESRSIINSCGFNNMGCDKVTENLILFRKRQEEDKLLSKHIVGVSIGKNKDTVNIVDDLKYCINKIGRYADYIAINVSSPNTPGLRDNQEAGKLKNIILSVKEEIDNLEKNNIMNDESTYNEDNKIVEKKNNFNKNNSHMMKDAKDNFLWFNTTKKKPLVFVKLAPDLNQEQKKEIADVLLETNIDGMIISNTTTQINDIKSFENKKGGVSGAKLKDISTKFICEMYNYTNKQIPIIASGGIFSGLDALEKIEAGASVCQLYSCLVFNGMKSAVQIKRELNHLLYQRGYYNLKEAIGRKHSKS

[5] = inhibition of PAO1 biofilm formation – strain PAO1, LB-PBS medium, absorbance 600 nm, primary screen (AID 1176); conditions: P. aeruginosa PAO1 growth/biofilm, A600, 12 h; higher = more signal
[6] = growth modulation of vineyard yeast isolate – strain RM11-1a, OD600, basal, 24 h, primary screen (AID 1177);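 also: cultures grown under basal conditions with no added stressor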; conditions: S. cerevisiae RM11-1a growth, OD600, 24 h; higher = more signal, called active from +8 up or from −8 down
[7] = growth of efflux-deficient E. coli DRC39 – strain DRC39, OD650, 24 h, E. coli filamentation inducers, primary screen (AID 1178);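 also: growth measured as culture turbidity by optical density at 650 nm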; conditions: E. coli DRC39 acrAB, higher = more signal, called active from +8 up or from −8 down
[8] = growth of efflux-deficient E. coli DRC39 – strain DRC39, OD650, 48 h, E. coli filamentation inducers, primary screen (AID 1179);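 also: screen aims at cell division blockers that make cells filament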; conditions: E. coli DRC39 delta-acrAB growth, higher = more signal, called active from +8 up or from −8 down
[9] = viability profiling in RPMI8226 myeloma cells – cell-based, resazurin fluorescence, basal, 24 h, PK04 Diversity Set, profiling panel (AID 1180); conditions: higher = more signal;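 also: RPMI8826 multiple myeloma cell line at 5000 cells per well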
[10] = target: E3 ubiquitin-protein ligase XIAP (Homo sapiens) (UniProt P98170); assay: small molecules binding XIAP protein – biophysical, small-molecule microarray, fluorescence 635 nm, primary screen (AID 1181); conditions: higher = more signal;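 also: score merges 667 nm emission and signal to noise over triplicate slides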
Sequence of E3 ubiquitin-protein ligase XIAP (Homo sapiens) (P98170 whole entry, looked up, the tested form may be a part): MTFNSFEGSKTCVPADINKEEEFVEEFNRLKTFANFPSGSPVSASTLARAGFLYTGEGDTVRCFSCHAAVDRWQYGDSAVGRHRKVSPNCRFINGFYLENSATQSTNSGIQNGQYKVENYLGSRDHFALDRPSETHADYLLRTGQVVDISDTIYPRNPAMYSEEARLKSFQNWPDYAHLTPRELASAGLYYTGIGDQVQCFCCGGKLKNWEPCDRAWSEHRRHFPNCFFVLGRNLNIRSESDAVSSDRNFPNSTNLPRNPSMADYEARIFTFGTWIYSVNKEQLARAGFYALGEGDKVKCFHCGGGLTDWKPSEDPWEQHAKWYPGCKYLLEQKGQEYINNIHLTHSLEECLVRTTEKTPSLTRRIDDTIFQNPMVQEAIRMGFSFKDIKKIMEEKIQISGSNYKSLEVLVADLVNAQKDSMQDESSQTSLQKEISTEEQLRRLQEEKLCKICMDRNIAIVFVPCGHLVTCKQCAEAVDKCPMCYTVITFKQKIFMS

[11] = test system: XIP peptide (Xip251-270) binding; assay: XIP fragment 251-270 binding compounds – biochemical, small-molecule microarray, fluorescence 635/667 nm, 0.1 µg/mL protein, primary screen (AID 1182); conditions: fluorescent protein binding, 635 nm, higher = more signal, called active from +8 up or from −8 down
[12] = test system: XIP peptide (Xip251-270); assay: compounds binding XIP fragment 251-270 – biochemical, small-molecule microarray, fluorescence 635/667 nm, 0.5 µg/mL protein, primary screen (AID 1183); conditions: fluorescence 635 nm, higher = more signal
[13] = blood-stage malaria parasite viability loss – strain 3D7, DAPI fluorescence, 100 nL, primary screen (AID 1184);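 also: parasites grown inside human red blood cells in medium with human serum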; conditions: P. falciparum 3D7 growth, 3 d, higher = more signal
[14] = target: Homeobox protein Hox-A13 (Mus musculus) (UniProt Q62424); assay: disruptors of Hoxa13 oligonucleotide interaction – biochemical, fluorescence polarization, labeled oligonucleotide, primary screen (AID 1185); conditions: Hoxa13:DNA binding, 15 min, higher = more signal, called active from +8 up or from −8 down
Sequence of Homeobox protein Hox-A13 (Mus musculus) (Q62424 whole entry, looked up): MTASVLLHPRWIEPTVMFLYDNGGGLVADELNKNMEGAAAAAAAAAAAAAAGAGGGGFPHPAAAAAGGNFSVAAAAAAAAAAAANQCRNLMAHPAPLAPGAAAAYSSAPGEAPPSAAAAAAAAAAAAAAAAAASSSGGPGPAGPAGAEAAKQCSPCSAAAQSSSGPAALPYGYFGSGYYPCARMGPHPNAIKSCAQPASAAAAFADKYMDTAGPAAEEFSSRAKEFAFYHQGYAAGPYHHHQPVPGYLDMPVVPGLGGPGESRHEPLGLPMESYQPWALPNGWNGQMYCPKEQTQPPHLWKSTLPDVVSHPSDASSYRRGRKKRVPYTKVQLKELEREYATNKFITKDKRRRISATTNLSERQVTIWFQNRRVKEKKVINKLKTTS

[15] = blockers of DNA damage checkpoint Chk1 activation – imaging, HeLa, hydroxyurea, phospho-Chk1 antibody, percent positive cells, primary screen (AID 1186); conditions: hydroxyurea-induced phospho-Chk1 immunofluorescence imaging, higher = more signal
[16] = blockers of DNA damage checkpoint Chk1 activation – imaging, HeLa, hydroxyurea, phospho-Chk1 nuclear intensity, primary screen (AID 1187); conditions: hydroxyurea-induced phospho-Chk1 immunofluorescence imaging, higher = more signal

SMILES: CCCC=C(CCC)[C@@H](NS(=O)(=O)c1ccc(Cl)cc1)c1ccccc1
- z-score [1]: 1.1
- z-score [2]: 0.733 (inactive)
- z-score [3]: 0.604 (inactive)
- composite z-score [4]: -0.532 (inactive)
- z-score [5]: 1.97 (inactive)
- z-score [6]: -0.233 (inactive)
- z-score [7]: -0.558 (inactive)
- z-score [8]: -1 (inactive)
- z-score [9]: -0.321
- composite z-score [10]: 0.102
- composite z-score [11]: -0.641 (inactive)
- composite z-score [12]: 0.36
- z-score [13]: -1.11
- z-score [14]: -1.87 (inactive)
- z-score [15]: 0.081 (inactive)
- z-score [16]: 0.268 (inactive)

SMILES: COCC(=C=CC[C@@H](O)c1cccc(OCCO)c1)C[C@@H](O)COCc1ccccc1
- z-score [1]: 0.744
- z-score [2]: -0.353 (inactive)
- z-score [3]: 0.629 (inactive)
- composite z-score [4]: -2.13 (inactive)
- z-score [5]: 0.13 (inactive)
- z-score [6]: -2.24 (inactive)
- z-score [7]: 0.481 (inactive)
- z-score [8]: 0.392 (inactive)
- z-score [9]: 0.629
- composite z-score [10]: 1.16
- composite z-score [11]: 0.0062 (inactive)
- composite z-score [12]: 0.0674
- z-score [13]: -1.71
- z-score [14]: -3.67 (inactive)
- z-score [15]: -0.789 (inactive)
- z-score [16]: -0.407 (inactive)

SMILES: CCC[C@@H]1[C@@H](Sc2ccccc2)[C@@H](C(=O)O)[C@H](c2ccc(C)cc2)N1S(=O)(=O)c1ccc(C)cc1
- z-score [1]: -0.428
- z-score [2]: -1.99 (inactive)
- z-score [3]: -0.0959 (inactive)
- composite z-score [4]: -1.04 (inactive)
- z-score [5]: 0.257 (inactive)
- z-score [6]: -0.122 (inactive)
- z-score [7]: -0.008 (inactive)
- z-score [8]: 0.329 (inactive)
- z-score [9]: -0.862
- composite z-score [10]: -0.0062
- composite z-score [11]: 0.163 (inactive)
- composite z-score [12]: 0.787
- z-score [13]: 0.552
- z-score [14]: -5.85 (inactive)
- z-score [15]: 0.275 (inactive)
- z-score [16]: 0.971 (inactive)

SMILES: C=C(COC)C(=O)CC[C@@H](OC(C)=O)c1ccc(OCCO)cc1
- z-score [1]: -0.487
- z-score [2]: -0.997 (inactive)
- z-score [3]: -0.487 (inactive)
- composite z-score [4]: -5.2 (inactive)
- z-score [5]: 0.98 (inactive)
- z-score [6]: 0.423 (inactive)
- z-score [7]: -0.623 (inactive)
- z-score [8]: -0.432 (inactive)
- z-score [9]: -0.781
- composite z-score [10]: -0.0848
- composite z-score [11]: 1.61 (inactive)
- composite z-score [12]: 0.779
- z-score [13]: -0.964
- z-score [14]: -4.63 (inactive)
- z-score [15]: 0.0887 (inactive)
- z-score [16]: 0.241 (inactive)

SMILES: [N-]=[N+]=NCc1ccccc1C[C@]1(C(=O)N2CCCCC2)N=C(c2ccc(OCCCO)cc2)O[C@H]1c1ccccc1
- z-score [1]: 0.116
- z-score [2]: 1.71 (inactive)
- z-score [3]: -2.13 (inactive)
- composite z-score [4]: 0.939 (inactive)
- z-score [5]: -0.372 (inactive)
- z-score [6]: 2.8 (inactive)
- z-score [7]: 0.914 (inactive)
- z-score [8]: 1.23 (inactive)
- z-score [9]: -5.14
- composite z-score [10]: 0.17
- composite z-score [11]: 0.404 (inactive)
- composite z-score [12]: 0.779
- z-score [13]: -2.34
- z-score [14]: -4.35 (inactive)
- z-score [15]: -0.527 (inactive)
- z-score [16]: -0.286 (inactive)

SMILES: CCOC(=O)C[C@H]1[C@H](OC(=O)c2ccc(-c3ccccc3)cc2)[C@@H](NC(=O)c2ccc3ccccc3c2)c2cc(OCCCO)ccc2N1C(=O)c1ccccc1
- z-score [1]: -0.491
- z-score [2]: 1.31 (inactive)
- z-score [3]: -0.483 (inactive)
- composite z-score [4]: 0.622 (inactive)
- z-score [5]: 0.055 (inactive)
- z-score [6]: 1.13 (inactive)
- z-score [7]: -0.0319 (inactive)
- z-score [8]: -0.0532 (inactive)
- z-score [9]: -0.221
- composite z-score [10]: 0.0454
- composite z-score [11]: 0.377 (inactive)
- composite z-score [12]: -0.0506
- z-score [13]: -0.633
- z-score [14]: -1.35 (inactive)
- z-score [15]: 0.0034 (inactive)
- z-score [16]: 0.241 (inactive)

SMILES: COCCOC(=O)N1C(=O)[C@@]2(c3cc(C#Cc4ccc(OC)cc4)ccc31)[C@H](C(=O)N1CCCCCCC1)[C@H]1C(=O)O[C@H](c3ccccc3)[C@H](c3ccccc3)N1[C@@H]2c1ccccc1OCCO
- z-score [1]: -0.107
- z-score [2]: 1.88 (inactive)
- z-score [3]: -0.0216 (inactive)
- composite z-score [4]: -0.267 (inactive)
- z-score [5]: 2.36 (inactive)
- z-score [6]: 3.2 (inactive)
- z-score [7]: -0.609 (inactive)
- z-score [8]: -0.399 (inactive)
- z-score [9]: -0.429
- composite z-score [10]: 0.89
- composite z-score [11]: 1.65 (inactive)
- composite z-score [12]: 0.728
- z-score [13]: -2.15
- z-score [14]: 4.81 (inactive)
- z-score [15]: -0.0224 (inactive)
- z-score [16]: 0.504 (inactive)

SMILES: COCCOC(=O)N1C(=O)[C@@]2(c3cc(C#CC4(O)CCCCCC4)ccc31)[C@H](C(=O)NC[C@H](O)c1ccccc1)[C@H]1C(=O)O[C@H](c3ccccc3)[C@H](c3ccccc3)N1[C@@H]2c1ccc(O)cc1
- z-score [1]: 0.982
- z-score [2]: -0.598 (inactive)
- z-score [3]: 0.483 (inactive)
- composite z-score [4]: -0.122 (inactive)
- z-score [5]: -0.108 (inactive)
- z-score [6]: 0.759 (inactive)
- z-score [7]: 0.0468 (inactive)
- z-score [8]: 0.321 (inactive)
- z-score [9]: -0.0629
- composite z-score [10]: -0.131
- composite z-score [11]: 0.273 (inactive)
- composite z-score [12]: 0.78
- z-score [13]: -0.44
- z-score [14]: -1.8 (inactive)
- z-score [15]: 0.302 (inactive)
- z-score [16]: 0.487 (inactive)

SMILES: C=C(COC)/C(=C/C[C@H](OC(=O)c1ccncc1)c1cccc(OCCO)c1)c1cnc2ccccc2c1
- z-score [1]: 0.123
- z-score [2]: 0.14 (inactive)
- z-score [3]: -1.24 (inactive)
- composite z-score [4]: -5.24 (inactive)
- z-score [5]: 1.14 (inactive)
- z-score [6]: -0.148 (inactive)
- z-score [7]: -0.259 (inactive)
- z-score [8]: -0.199 (inactive)
- z-score [9]: -0.697
- composite z-score [10]: -0.0156
- composite z-score [11]: 4.42 (inactive)
- composite z-score [12]: 0.823
- z-score [13]: -2.72
- z-score [14]: -4.94 (inactive)
- z-score [15]: 0.321 (inactive)
- z-score [16]: 0.275 (inactive)

SMILES: CCCC[C@@H](O)C1=C(COC)Cn2c(=O)n(-c3ccccc3)c(=O)n2[C@H]1CO
- z-score [1]: -0.603
- z-score [2]: -1.86 (inactive)
- z-score [3]: -0.0278 (inactive)
- composite z-score [4]: -1.45 (inactive)
- z-score [5]: -0.131 (inactive)
- z-score [6]: -2.03 (inactive)
- z-score [7]: 1.15 (inactive)
- z-score [8]: 1.06 (inactive)
- z-score [9]: -0.0456
- composite z-score [10]: -0.189
- composite z-score [11]: -0.698 (inactive)
- composite z-score [12]: -0.0217
- z-score [13]: 0.519
- z-score [14]: -0.879 (inactive)
- z-score [15]: -0.464 (inactive)
- z-score [16]: 0.126 (inactive)

— PubChem BioAssay
